We go through 19 compounds from PubChem BioAssay.

As usually defined, the inhibition is the change of the read-out against control, counted positive when it falls.

Unmarked numbers belong to inactive results. For some assays here: Measured potencies and affinities stand elsewhere. Active and inactive are the calls of the source. Unless noted, how the calls were made is not given here.

Experiment [1] is described as follows: antimalarial activity against Dd2 strain (AID 2302;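 active means growth inhibition above 50% at the single 2 µM test dose, taken to imply half-maximal potency below 2 µM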;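 further: 0% = DMSO untreated growth and 100% = chloroquine plus artemisinin killed control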). Particulars: P. falciparum Dd2 in RBCs, LDH growth readout, 72 h; at 2 µM; hits give high values.
The nature of experiment [2]: HepG2 cytotoxicity, primary screen, cytotoxicity control for P. falciparum antimalarial project, cell-based, ATP luminescence (AID 2303;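 active means inhibition above 50%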;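 further: 0% = DMSO wells and 100% = digitonin-killed cells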). Particulars: HepG2 viability, 24-48 h, at 10 µM, hits give high values.
The target in experiment [3] is L-lactate dehydrogenase (Plasmodium falciparum (isolate CDC / Honduras)) (UniProt Q27743). The experiment in a line: PfLDH activity inhibition – cell lysate, 3D7 strain, counter-screen for P. falciparum growth inhibition project (AID 2304).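 Further: 0% = vehicle and 100% = reference inhibitor.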 As to conditions: P. falciparum 3D7 crude extract, LDH APAD/NBT absorbance; at 2 µM; hits give high values. On the technique in general: The purpose of a counterscreen is to sort out artefacts and off-target activity.

A short description of experiment [4]: inhibition of 3D7 malaria parasite growth – strain 3D7 (AID 2306).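 Further: 0% = DMSO wells and 100% = chloroquine plus artemisinin control wells.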 Particulars: P. falciparum 3D7 erythrocytic growth, LDH absorbance, 72 h; at 2 µM; hits give high values.
Experiment [5] deals with Calcium-dependent protein kinase 1 (Plasmodium falciparum (isolate 3D7)) (UniProt P62344). The experiment in a line: PfCDPK1 kinase inhibitors, biochemical, TCAMS library (AID 1159585; cut-off not given, nearly all actives have IC50 up to about 0.98 µM;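 further: inhibitors leave more ATP so luminescence rises with inhibition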). As to conditions: recombinant PfCDPK1, Kinase-Glo ATP depletion luminescence.
Experiment [6] deals with Plasmodium falciparum protein kinase 6 (PK6, PF3D7_1337100) (UniProt Q8IDW1). The experiment in a line: PfPK6 kinase inhibitors, biochemical, TCAMS library (AID 1159586). As to conditions: recombinant PfPK6, Kinase-Glo ATP depletion luminescence. In general terms: Kinase-Glo measures the ATP left after a reaction by luminescence.
The target of experiment [7] is Protein kinase 7 (PK7), Plasmodium falciparum 3D7 (PF3D7_0213400) (UniProt Q7YTF7). The experiment in a line: inhibition of Plasmodium PK7 catalytic activity – biochemical, TCAMS antimalarial set, Kinase-Glo luminescence (AID 1159587). Particulars: recombinant PfPK7, Kinase-Glo ATP depletion luminescence.
The target of experiment [8] is Calcium-dependent protein kinase 4 (Plasmodium falciparum (isolate 3D7)) (UniProt Q8IBS5). The experiment can be described thus: PfCDPK4 kinase inhibitors, biochemical, TCAMS library (AID 1159588; cut-off not given, nearly all actives have IC50 up to about 0.91 µM). Particulars: recombinant PfCDPK4, Kinase-Glo ATP depletion luminescence.
Calcium-dependent protein kinase 4 (Plasmodium falciparum (isolate 3D7)), sequence (Q8IBS5 whole entry, looked up): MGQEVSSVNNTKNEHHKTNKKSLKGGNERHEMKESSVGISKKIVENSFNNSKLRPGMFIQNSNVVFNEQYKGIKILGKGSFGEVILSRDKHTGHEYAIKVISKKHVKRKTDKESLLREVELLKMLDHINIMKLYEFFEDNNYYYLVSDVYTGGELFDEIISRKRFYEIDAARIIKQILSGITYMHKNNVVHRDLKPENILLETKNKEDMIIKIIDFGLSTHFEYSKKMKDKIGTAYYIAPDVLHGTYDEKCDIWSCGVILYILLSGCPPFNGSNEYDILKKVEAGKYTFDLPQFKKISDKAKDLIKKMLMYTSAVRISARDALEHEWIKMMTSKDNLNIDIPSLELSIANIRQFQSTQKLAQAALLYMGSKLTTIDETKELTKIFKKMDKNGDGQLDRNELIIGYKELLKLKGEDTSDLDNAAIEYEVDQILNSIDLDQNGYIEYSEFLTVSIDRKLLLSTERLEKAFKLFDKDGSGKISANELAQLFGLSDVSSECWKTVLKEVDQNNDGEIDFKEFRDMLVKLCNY

Plasmodium falciparum protein kinase 6 (PK6, PF3D7_1337100), sequence (Q8IDW1 1-305): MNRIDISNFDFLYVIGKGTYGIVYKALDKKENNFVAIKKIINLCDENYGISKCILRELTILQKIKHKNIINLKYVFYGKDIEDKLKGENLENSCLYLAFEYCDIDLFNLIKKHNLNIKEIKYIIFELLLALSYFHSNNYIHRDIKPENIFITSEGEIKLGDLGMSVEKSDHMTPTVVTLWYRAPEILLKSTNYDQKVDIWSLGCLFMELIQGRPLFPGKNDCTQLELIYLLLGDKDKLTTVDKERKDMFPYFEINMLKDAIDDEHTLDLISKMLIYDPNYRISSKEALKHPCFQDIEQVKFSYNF
Calcium-dependent protein kinase 1 (Plasmodium falciparum (isolate 3D7)), sequence (P62344 whole entry, looked up): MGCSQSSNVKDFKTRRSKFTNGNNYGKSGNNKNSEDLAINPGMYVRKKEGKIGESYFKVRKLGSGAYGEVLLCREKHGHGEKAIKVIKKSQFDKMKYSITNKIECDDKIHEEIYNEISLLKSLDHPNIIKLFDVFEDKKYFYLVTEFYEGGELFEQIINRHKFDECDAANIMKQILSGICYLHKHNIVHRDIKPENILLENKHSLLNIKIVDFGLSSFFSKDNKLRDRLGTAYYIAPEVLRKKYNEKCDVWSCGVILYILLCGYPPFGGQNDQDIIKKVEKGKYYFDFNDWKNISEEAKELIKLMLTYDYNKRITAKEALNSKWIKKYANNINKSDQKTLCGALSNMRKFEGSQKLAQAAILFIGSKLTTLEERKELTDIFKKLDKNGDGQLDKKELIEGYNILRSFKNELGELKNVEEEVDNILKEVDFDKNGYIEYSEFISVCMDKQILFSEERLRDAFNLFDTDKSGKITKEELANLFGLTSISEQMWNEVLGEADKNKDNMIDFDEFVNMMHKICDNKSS
L-lactate dehydrogenase (Plasmodium falciparum (isolate CDC / Honduras)), sequence (Q27743 whole entry, looked up): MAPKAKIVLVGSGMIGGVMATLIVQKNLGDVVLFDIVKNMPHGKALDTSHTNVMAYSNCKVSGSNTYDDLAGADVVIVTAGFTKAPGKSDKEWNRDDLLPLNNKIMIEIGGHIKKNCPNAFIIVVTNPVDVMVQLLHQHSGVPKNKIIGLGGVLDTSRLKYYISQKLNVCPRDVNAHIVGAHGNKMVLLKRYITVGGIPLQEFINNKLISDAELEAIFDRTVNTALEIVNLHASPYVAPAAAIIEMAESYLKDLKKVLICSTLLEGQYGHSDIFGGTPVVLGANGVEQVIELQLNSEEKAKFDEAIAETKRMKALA
Protein kinase 7 (PK7), Plasmodium falciparum 3D7 (PF3D7_0213400), sequence (Q7YTF7 1-343): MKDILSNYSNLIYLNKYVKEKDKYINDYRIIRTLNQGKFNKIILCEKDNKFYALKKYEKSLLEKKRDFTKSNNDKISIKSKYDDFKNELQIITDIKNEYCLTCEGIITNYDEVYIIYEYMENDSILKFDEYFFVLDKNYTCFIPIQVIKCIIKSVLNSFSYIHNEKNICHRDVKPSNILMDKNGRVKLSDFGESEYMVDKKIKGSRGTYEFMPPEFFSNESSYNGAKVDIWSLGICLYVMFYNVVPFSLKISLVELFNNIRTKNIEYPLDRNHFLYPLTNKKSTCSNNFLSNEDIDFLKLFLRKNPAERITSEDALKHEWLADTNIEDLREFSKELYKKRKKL

As to `O=C(NC(Nc1ccc([N+](=O)[O-])cc1)C(Cl)(Cl)Cl)c1ccc(Cl)cc1` (configuration not stated), the values for the growth inhibition in experiment [1] and in experiment [4] were 94% (active) and 98% (active), respectively. For the same compound, the inhibition in experiment [2] is 21%; in experiment [3] it was 4%. For the same compound, the outcome in experiment [5], in experiment [6], in experiment [7] and in experiment [8] was inactive.

Consider `COc1ccc(CC2(CO)CCN(Cc3ccc(O)c(Cl)c3)CC2)cc1`, for which the growth inhibition in experiment [1] was 14%; in experiment [4], 98% (active). Moreover, the values for the inhibition in experiment [2] and in experiment [3] were -6% and -2%, respectively. The result in experiment [5], in experiment [6], in experiment [7] and in experiment [8] was inactive.

For `O=C(Nc1cccc([N+](=O)[O-])c1)N(Cc1ccc(Cl)c(Cl)c1)C1CCNCC1`, the growth inhibition in experiment [1] is -2%; in experiment [4], 99% (active). Further, the inhibition in experiment [2] was 17%; in experiment [3] it was -2%. Moreover, the result in experiment [5], in experiment [6], in experiment [7] and in experiment [8] was inactive.

Consider `Fc1ccc2nc(-c3ccc(-c4ccc(CN5CCC(CCN6CCCCC6)CC5)cc4)cc3)[nH]c2c1`, for which the growth inhibition in experiment [1] and in experiment [4] was 100% (active) each time. Besides, the inhibition is 98% (active) in experiment [2] and -9% in experiment [3]. Besides, the outcome in experiment [5], in experiment [6], in experiment [7] and in experiment [8] was inactive.

In the case of `COCCn1c(SC(C)C(=O)Nc2cc(C(F)(F)F)ccc2Cl)nc2ccccc2c1=O` (configuration not stated), the growth inhibition in experiment [1] was 95% (active); in experiment [4], 97% (active). Moreover, the inhibition is 8% in experiment [2] and 4% in experiment [3]. In addition, the outcome in experiment [5], in experiment [6], in experiment [7] and in experiment [8] was inactive.

Take `Oc1ccc(-c2ccccc2)cc1CN1CCCCC1`: the values for the growth inhibition in experiment [1] and in experiment [4] were 70% (active) and 93% (active), respectively. Besides, the inhibition is 3% in experiment [2] and -1% in experiment [3]. Further, the result in experiment [5], in experiment [6], in experiment [7] and in experiment [8] was inactive.

As to `O=[N+]([O-])c1ccc2c(-c3ccccc3)c(-c3ccccc3)n(O)c2c1`, the growth inhibition in experiment [1] is 11%; in experiment [4] it was 97% (active). Moreover, the inhibition in experiment [2] was 8%; in experiment [3], -3%. Further, the outcome in experiment [5], in experiment [6], in experiment [7] and in experiment [8] was inactive.

On to `Cc1cc(-c2cccc3c(C(=O)N4CCc5cc6nccc(N7CCN8CCC[C@H]8C7)c6cc54)cccc23)cc(C)n1`, for which the values for the growth inhibition in experiment [1] and in experiment [4] were 76% (active) and 97% (active), respectively. Also, the values for the inhibition in experiment [2] and in experiment [3] were 13% and -3%, respectively. Further, the result in experiment [5], in experiment [6], in experiment [7] and in experiment [8] was inactive.

`CCCCCOc1ccc(C=NNc2nc(-c3ccccc3)cc(=O)[nH]2)cc1`: the values for the growth inhibition in experiment [1] and in experiment [4] were 86% (active) and 88% (active), respectively. Further, the inhibition in experiment [2] was 0%; in experiment [3] it was -2%. In addition, the result in experiment [5], in experiment [6], in experiment [7] and in experiment [8] was inactive.

For `CC(=O)c1c[nH]c(C(=O)Nc2ccc(-c3cn4ccccc4n3)cc2)c1`, the values for the growth inhibition in experiment [1] and in experiment [4] were 95% (active) and 98% (active), respectively. Moreover, the values for the inhibition in experiment [2] and in experiment [3] were 20% and 4%, respectively. The result in experiment [5], in experiment [6], in experiment [7] and in experiment [8] was inactive.

`O=C(O)C[C@H](NC(=O)CCCNC(=O)c1cccc(-c2ccc(Cl)c(Cl)c2)c1)C(=O)O`: the growth inhibition in experiment [1] is -4%; in experiment [4], 91% (active). The inhibition was 5% in experiment [2] and -3% in experiment [3]. Moreover, the result in experiment [5], in experiment [6], in experiment [7] and in experiment [8] was inactive.

As to `O=C(Nc1ccc(OC2CCN(Cc3ccc(F)cc3)CC2)c(Cl)c1)c1cccs1`, the growth inhibition in experiment [1] is 96% (active); in experiment [4], 95% (active). The inhibition in experiment [2] is 7%; in experiment [3], -1%. Moreover, the result in experiment [5], in experiment [6], in experiment [7] and in experiment [8] was inactive.

In the case of `OCCC1CCN(Cc2ccc(-c3ccc(-c4nc5ccccc5[nH]4)cc3)cc2)CC1`, the growth inhibition in experiment [1] was 98% (active); in experiment [4], 99% (active). Moreover, the inhibition in experiment [2] was 35%; in experiment [3], 2%. Also, the result in experiment [5], in experiment [6], in experiment [7] and in experiment [8] was inactive.

Turning to `NC(=O)c1cccc(-n2ccc3cc(CNC4Cc5ccccc5C4)ccc32)c1`, the results for the growth inhibition in experiment [1] and in experiment [4] were 7% and 88% (active), respectively. The inhibition in experiment [2] was 17%; in experiment [3], -1%. For the same compound, the outcome in experiment [5], in experiment [6], in experiment [7] and in experiment [8] was inactive.

Turning to `CN(C)c1ccc(CN2CCC(NC(=O)c3ccc(-c4ccccc4Cl)s3)CC2)cc1`, the growth inhibition is 27% in experiment [1] and 82% (active) in experiment [4]. For the same compound, the inhibition was 35% in experiment [2] and -1% in experiment [3]. The outcome in experiment [5], in experiment [6], in experiment [7] and in experiment [8] was inactive.

For `CCCC(C)Nc1nc(C)cc(N[C@@H](CC(C)C)C(=O)NC2CCCC2)n1` (some centres not stated), the growth inhibition was 22% in experiment [1] and 85% (active) in experiment [4]. For the same compound, the inhibition in experiment [2] is 6%; in experiment [3] it was -2%. Moreover, the outcome in experiment [5], in experiment [6], in experiment [7] and in experiment [8] was inactive.

For `O=C(COc1ccccc1Cc1ccccc1)Nc1cc(Cl)ccc1-n1cncn1`, the figures for the growth inhibition in experiment [1] and in experiment [4] were 93% (active) and 92% (active), respectively. Also, the inhibition in experiment [2] is 5%; in experiment [3] it was -2%. For the same compound, the outcome in experiment [5], in experiment [6], in experiment [7] and in experiment [8] was inactive.

Take `COc1ccc(C(C)Nc2nc(N)c3cc(OC)c(OC)cc3n2)cc1` (configuration not stated): the growth inhibition in experiment [1] was 28%; in experiment [4], 101% (active). In addition, the figures for the inhibition in experiment [2] and in experiment [3] were 23% and -2%, respectively. Also, the result in experiment [5], in experiment [6], in experiment [7] and in experiment [8] was inactive.

On to `COc1cccc(-c2cnc(N)c(-c3nc4ccc(C(F)(F)F)cc4[nH]3)c2)c1`, for which the figures for the growth inhibition in experiment [1] and in experiment [4] were 30% and 99% (active), respectively. In addition, the inhibition in experiment [2] is 5%; in experiment [3], -4%. The outcome in experiment [5], in experiment [6], in experiment [7] and in experiment [8] was inactive.
